According to PubChem BioAssay AID743279 (National Center for Advancing Translational Sciences (NCATS), 2014):
The whole screen tested about 360,000 compounds, of which about 17,000 (4.7%) were called active. Inconclusive results (about 5%) are left out. Rule as the data show it: active = activity change below about -50%; inconclusive = mostly about -30% to -49%; inactive = weaker than that. The entries come from a sample that favours actives as a whole.

Assay: qHTS for Inhibitors of Inflammasome Signaling: IL-1-beta AlphaLISA Primary Screen
Details: THP-1 LPS/ATP IL-1B secretion, 16 h; at 57.5 µM, active compounds read low
Excerpt: Inflammasomes are a set of intracellular multi-protein complexes that enable autocatalytic activation of inflammatory caspases and drive the innate immune response to counter harmful agents. […] A qHTS assay, based on AlphaLISA technology, was developed to screen the Molecular Libraries Small Molecule Repository (MLSMR) to look for novel inflammasome inhibitors. The assay detects IL-1B using AlphaLISA anti-IL-1B acceptor and donor beads. A decreased emission signal, indicating reduced IL-1B secretion, is the desired outcome for this assay. NIH Chemical Genomics Center [NCGC] NIH Molecular Libraries Probe Centers Network [MLPCN] MLPCN Grant: MH095513 Assay Provider: Shyam Biswal Ph.D., Johns Hopkins University Immunity. 2012 Jul 27;37(1):85-95. PMID: 22819042 [2] Curr Pharm Des. 2012;18(16):2320-8. PMID: 22390695
Three microliters containing 3000 THP-1 cells were dispensed into the wells of solid, white, tissue culture treated Greiner 1,536-well plates. Library compounds and positive control, Glyburide, were pin-transferred (23 nL) by a Kalypsys pin-tool equipped with a 1,536-pin array, resulting in final compound concentration ranges of 2.5 nM to 57.5 uM. After 1 hr of cell culture incubation (37 °C, 5% CO2), 1 microL of 1 microg/mL lipopolysaccharide (250 ng/mL, final) and 5 mM ATP (1.25 mM, final) were added to stimulate the cells. After 16 hr of cell culture incubation with the compounds, 1.5 uL of anti-IL-1B acceptor beads (6 ug/mL, final) and biotinylated antibody (0.6 nM, final) were added to the plate, followed by a 1 hr incubation at ambient temperature. To detect the secreted IL-1B, 1.5 uL of AlphaLISA SA-Donor beads (24 ug/mL, final) were added, followed by 30 min of incubation in the dark at ambient temperature. The AlphaLISA signal was read by a PerkinElmer EnVision plate reader with an ultrasensitive luminescence detector and 1536 Plate HTS AlphaScreen aperture (excitation of 680nm and emission of 615nm).
% is scaled to controls: 0 for no effect and ±100 for the full control effect.

Compound | activity change
O=C(CCl)Nc1cccc(CP(=O)(c2ccccc2)c2ccccc2)c1 | -99.8% (active)
COc1cc(C(=S)N2CCOCC2)cc(OC)c1OC(=O)c1cc([N+](=O)[O-])cc([N+](=O)[O-])c1 | 22% (inactive)
CN1OC[C@@H]2CN(C(=O)c3ccc(-c4ccccc4)cc3)[C@H](c3ccc(-c4cccc(F)c4)cc3)C[C@@H]21 | 56.8% (inactive)
COc1cc(/C=C(\C#N)c2nc3ccccc3[nH]2)ccc1O | -65.7% (active)
CC1(C(=O)NS(=O)(=O)c2cccs2)CCN1C(=O)Cc1ccc(-c2ccccc2)cc1 (stereo unspecified) | 5.64% (inactive)
CC(=O)N=c1ncn(CC(COC(C)=O)OC(C)=O)c2nc[nH]c12 (stereo unspecified) | -17.6% (inactive)
COc1cc(/C=N/O)cc(Br)c1OCc1cccc(Cl)c1 | -101% (active)
Cc1cc2ccccn2c1C(=O)c1cccc(S(=O)(=O)N2CCOCC2)c1 | -17.1% (inactive)
O=C(Nc1ccc(Cl)cn1)c1ccc2c(c1)OCCO2 | 2.51% (inactive)
CC(C)CC[n+]1ccn(C2=C([O-])c3ccccc3C(=O)/C2=N\S(=O)(=O)c2ccccc2)c1 | -50.7% (active)
CC1(C)CN(Cc2cccnc2)C(=O)[C@H]1CC(=O)Nc1ccc(Br)cc1 | 24.4% (inactive)
CC(CC(=O)C1C(C)C=CCC1(C)C)NNC(N)=O (stereo unspecified) | 2.93% (inactive)
COC(=O)c1sc(-c2ccc(C(C)(C)C)cc2)cc1NC(=O)/C=C/C(=O)O | -98.5% (active)
S=c1[nH]nc(-c2cccs2)n1/N=C/c1cccs1 | 2.13% (inactive)
CC(=O)Nc1cccc(-c2csc(Nc3cccc(C)n3)n2)c1 | -56.6% (active)
Cn1c(=O)c2c(nc(OCc3cccnc3)n2Cc2ccccc2)n(C)c1=O | -9.43% (inactive)
CC(Nc1nc(C(F)(F)F)nc2ccccc12)c1cccs1 (stereo unspecified) | -63.4% (active)
COc1ccc(C(=O)OCC(=O)Nc2cccc(C(C)=O)c2)cc1OC | 20.1% (inactive)
CC(C)OC(=O)CC(=O)CC(O)c1cccc([N+](=O)[O-])c1 (stereo unspecified) | 19.7% (inactive)

Compound | activity change
COC1=CC(=O)OC(C)(c2ccccc2)C1 (stereo unspecified) | 9.74% (inactive)
CCCc1nc2c3ccccc3ccn2c1Cc1ccccc1C(F)(F)F | 17.7% (inactive)
Cc1noc(C)c1C(=O)N1CCC1(C)C(=O)NS(=O)(=O)c1ccc(C#N)cc1 (stereo unspecified) | -5.56% (inactive)
Cc1cc(NC(=O)CCC(=O)N(c2cccc(F)c2)C(C(=O)NC2CCCC2)c2ccncc2)no1 (stereo unspecified) | 10.2% (inactive)
CC1(C(=O)NS(=O)(=O)c2ccccc2)CCN1C(=O)C/C=C/c1ccccc1 (stereo unspecified) | -5.77% (inactive)
O=C(Nc1cccc(NC(=O)N2CCN(c3ccccc3)CC2)c1)N1CCN(c2ccccc2)CC1 | -55.8% (active)
CCN(CC)C(=O)C1=C(C)N(Cc2ccc(OC)cc2)C(=O)C(CC(=O)NCc2ccco2)C1 (stereo unspecified) | -25.2% (inactive)
Cc1ccc(NC(=S)N2CCCC(c3ccccc3)=N2)cc1 | -20.4% (inactive)
c1ccc(Cc2ccc(OCCn3ccnc3)cc2)cc1 | -57.5% (active)
Cc1ccc2nc(SCC(=O)N3CC(C)OC(C)C3)nc(=O)n2c1 (stereo unspecified) | 13.3% (inactive)
CCOc1ccc(C(O)Cn2c(=N)n(CCN3CCCCC3)c3ccccc32)cc1 (stereo unspecified) | -60.3% (active)
Cc1cc(OCC(=O)Nc2nccs2)c2c(C)c(C)c(=O)oc2c1 | 6.37% (inactive)
Cc1ccc(-c2ccnc3nc(Sc4ncc(C(F)(F)F)cc4Cl)nn23)cc1 | -65.2% (active)
CCOC(=O)N1CCN(C(=O)C2CC(c3ccc(F)cc3)=NO2)CC1 (stereo unspecified) | -3.7% (inactive)
C[C@@H]1CN([C@@H](C)CO)C(=O)c2cc(Br)cnc2O[C@@H]1CN(C)C(=O)C1CCCCC1 | -1.93% (inactive)
CCc1nc2c(OCc3cccc(OC)c3)cccn2c1N(C)C(=O)C(C)C | 51.9% (inactive)
CC1(C(=O)NS(=O)(=O)c2ccccc2)CCN1C(=O)C1CCCCC1 (stereo unspecified) | 25.7% (inactive)
Cc1ccc(CC2(C)C(=O)Nc3ccc(OC(F)(F)F)cc32)cc1 (stereo unspecified) | -8.4% (inactive)
O=C(CSc1ncn[nH]1)Nc1nc2c(F)c(F)c(F)cc2s1 | -7.33% (inactive)

Compound | activity change
CCCNC(=O)C1(C)CCN1C(=O)Cc1ccc(-c2ccccc2)cc1 (stereo unspecified) | -1.04% (inactive)
CCOc1ccccc1/C=N/Nc1nc2ccccc2o1 | 0% (inactive)
CCc1nc2c(OCCOc3ccccc3)cccn2c1N(C)C(=O)c1cccs1 | -18.6% (inactive)
Cc1noc(C)c1COc1ccc(C(=O)NCCOc2ccccc2)cc1 | -10.6% (inactive)
CCc1ccccc1OCC(=O)Nc1nnc(C2CC2)s1 | -16.9% (inactive)
C=CCC1(C(=O)N(C)Cc2ccccc2)CCN(C(=O)OC(C)(C)C)CC1 | -21.2% (inactive)
Cc1ccccc1CN1C(=O)CSCC1(C)C(=O)Nc1c(C)cccc1C (stereo unspecified) | -3.26% (inactive)
C[C@@H]1CN([C@H](C)CO)C(=O)c2cc(-c3ccc(F)cc3)cnc2O[C@H]1CN(C)C(=O)c1ccc(F)cc1 | -10.1% (inactive)
CC(C)C[C@H](NC(=O)N1CC(=O)Nc2ccccc21)C(=O)N[C@H](Cc1ccccc1)C(=O)O | 4.57% (inactive)
Cc1cn(C2CC(O)C(CO)O2)c(=O)n(CCCc2ccccc2)c1=O (stereo unspecified) | 0% (inactive)
Cc1cc2oc(=O)cc(CN3CCN(Cc4ccccc4)CC3)c2cc1C | 1.1% (inactive)
Cc1ccc(N(NC(=O)C(C)(C)O)C(=O)c2ccccc2)cc1C | 38.2% (inactive)
CN(C)c1ccc(S(=O)(=O)NCC(=O)NCC2CCCCC2)cc1[N+](=O)[O-] | 8.52% (inactive)
O=C(N[C@@H](Cc1ccccc1)C(=O)OCc1ccccc1)c1nc[nH]c1C(=O)NC1CCNCC1 | -10% (inactive)
CCN1CCC2(CC1)N=C(c1ccc(F)cc1)C(=S)N2C(=O)c1ccc(C)cc1 | -115% (active)
C=CCn1c(SCC(=O)CC(=O)OCC)nc2cc(C(=O)N3CCC(C(N)=O)CC3)ccc2c1=O | -3.87% (inactive)
CSc1ncnc2c1ncn2CCCNCC(C)c1ccccc1 (stereo unspecified) | 17.6% (inactive)
COC[C@@H]1NS(=O)(=O)c2ccc(Br)cc2O[C@H]1c1ccccc1 | 2.65% (inactive)
